Experimental data published in PubChem BioAssay (Tox21).
“And” between values parts separate entries of the source, which are not always exact repeats. Equal entries are not always repeated. Results filed as inconclusive are left out. A call without a number means that no potency is given here. Some compounds were tested as several samples or in several runs, with calls that do not always agree. The source made the active and inactive calls. Unless noted, the call rests on the fitted dose curve; in most records, active means well fitted curve in the direction sought with a large enough effect in the repeat runs; inconclusive means weak or mixed curves; inactive means no such curve, though single readings can be large; an effect the other way counts as inactive or inconclusive.

Tests used:
[1] = A CellTox Green Cytotoxicity Assay to monitor cytotoxicity in HEK293 cells - 32 hour (AID 1224881); further: nearly all actives have a fitted effect of over 40% in size; further: potency means the concentration at half of the fitted maximal effect
In short: (§1)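 Each value comes from one timepoint of a single continuous run in which HEK293 cells with CellTox Green were exposed to compound for up to 40 h at 37 C, dye fluorescence rising with cell death.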

[2] = A CellTox Green Cytotoxicity Assay to monitor cytotoxicity in HepG2 cells - 0 hour (AID 1224882); further: nearly all actives have a fitted effect of over 35% in size; further: potency means the concentration at half of the fitted maximal effect
In short: (§2)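 Continuous culture of HepG2 cells with a membrane-impermeant DNA dye; rising fluorescence marks dead cells. Compound exposure lasted up to 40 h at 37 C, with reads every 8 h from 0 h.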

[3] = A CellTox Green Cytotoxicity Assay to monitor cytotoxicity in HepG2 cells - 32 hour (AID 1224883); further: nearly all actives have a fitted effect of over 50% in size; further: potency means the concentration at half of the fitted maximal effect
In short: as §2

[4] = A CellTox Green Cytotoxicity Assay to monitor cytotoxicity in HEK293 cells - 8 hour (AID 1224884); further: nearly all actives have a fitted effect of over 35% in size
In short: as §1

[5] = A CellTox Green Cytotoxicity Assay to monitor cytotoxicity in HEK293 cells - 16 hour (AID 1224888); further: nearly all actives have a fitted effect of over 35% in size; further: potency means the concentration at half of the fitted maximal effect
In short: as §1

[6] = qHTS RealTime-Glo MT Cell Viability Assay in HepG2 cells - 0 hour (AID 1224889); further: nearly all actives have a fitted effect of over 50% in size
In short: (§3)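 HepG2 cells were seeded at 600 cells/well together with NanoLuc luciferase and a cell-permeant prosubstrate, preincubated 5 h at 37 C/5% CO2, then pin-dosed with compounds in DMSO. Nonlytic luminescence from viable cells was read at each time point.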

[7] = A CellTox Green Cytotoxicity Assay to monitor cytotoxicity in HepG2 cells - 8 hour (AID 1224890); further: nearly all actives have a fitted effect of over 45% in size; further: potency means the concentration at half of the fitted maximal effect
In short: as §2

[8] = qHTS assay to identify small molecule antagonists of the estrogen receptor alpha (ER-alpha) signaling pathway using the BG1 cell line in the presence of 0.1 nM 17-beta-estradiol - cell viability counter screen (AID 1259241); further: nearly all actives have a fitted effect of over 40% in size; further: potency means the concentration at half of the fitted maximal effect
In short: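 VM7Luc4E2, 4,000 cells/well, phenol red-free medium + 10% charcoal-stripped FBS; 24 hr plating; cpd + 0.1 nM E2 final, 22 hr 37C/5% CO2; CellTiter-Fluor 30 min, fluorescence.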

[9] = qHTS assay to identify small molecule antagonists of the androgen receptor (AR) signaling pathway using the MDA cell line in the presence of 0.5 nM R1881 - cell viability counter screen (AID 1259242); further: nearly all actives have a fitted effect of over 45% in size; further: potency means the concentration at half of the fitted maximal effect
In short: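 Fluorescence from CellTiter-Fluor, which reports protease activity of live cells, was read 30 min after reagent addition to MDA-kb2 cells that had been incubated 16 hr with compound and 0.5 nM R1881.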

[10] = molecular target: Estrogen receptor (Homo sapiens) (UniProt P03372); experiment: qHTS assay to identify small molecule antagonists of the estrogen receptor alpha (ER-alpha) signaling pathway using the BG1 cell line in the presence of 0.1 nM 17-beta-estradiol (AID 1259244); further: nearly all actives have a fitted effect of over 50% in size; further: potency means the concentration at half of the fitted maximal effect
In short: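 Quantitative high-throughput screen in VM7Luc4E2 cells: compound plus 0.1 nM E2 (final), 22 h, 37C, 5% CO2; ONE-Glo added, 30 min room temperature, luminescence measured.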

[11] = qHTS assay to identify small molecule phospholipidosis (PLD) inducers (AID 1259344; active means well fitted curve in the direction sought with a large enough effect; an effect the other way counts as inactive or inconclusive)
In short: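 HepG2 cells on collagen I, attached 4 h at 37 C, were co-treated with compound and LipidTOX Red dye for 24 h at 37 C, then fixed with paraformaldehyde plus Hoechst 33342 and imaged by high-content microscopy for phospholipid accumulation.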

[12] = qHTS assay to identify small molecule HDAC inhibitors (AID 1259364); further: nearly all actives have a fitted effect of over 45% in size; further: potency means the concentration at half of the fitted maximal effect
In short: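 Endogenous HDAC class I/II activity was measured in wild-type HCT-116 cells by HDAC-Glo luminescence after 2 h compound treatment.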

[13] = qHTS assay to identify small molecule HDAC inhibitors - cell viability counter screen (AID 1259365); further: nearly all actives have a fitted effect of over 50% in size; further: potency means the concentration at half of the fitted maximal effect
In short: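 Luminescence from CellTiter-Glo, developed 30min at room temperature, reports viability of wild-type HCT-116 cells treated 2hr with compounds at 37 C and 5% CO2 after overnight plating.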

[14] = qHTS assay to identify small molecule agonists of the sonic hedgehog signaling (Shh) pathway - cell viability counter screen (AID 1259366); further: nearly all actives have a fitted effect of over 50% in size; further: potency means the concentration at half of the fitted maximal effect
In short: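 Cytotoxicity counter screen run in the same wells as the Shh reporter assay. NIH/3T3 cells carrying a Gli1 response element–driven luciferase were treated with DMSO-dissolved compounds for 24hr, and live-cell protease activity was measured with CellTiter-Fluor.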

[15] = qHTS assay to identify small molecule antagonists of the sonic hedgehog signaling (Shh) pathway - cell viability counter screen (AID 1259367); further: nearly all actives have a fitted effect of over 55% in size; further: potency means the concentration at half of the fitted maximal effect
In short: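 NIH/3T3-derived Gli1-Luc reporter cells (2,000 per well) rested 4 hr at 37 C, then received DMSO compounds plus conditioned medium. After 23 hr of treatment, CellTiter-Fluor was added for 1 hr at 37C and fluorescence read.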

[16] = qHTS assay to identify small molecule agonists of the sonic hedgehog signaling (Shh) pathway (AID 1259368; calls by dose curve; further: nearly all actives have a fitted effect of over 15% in size; further: potency means the concentration at half of the fitted maximal effect)
In short: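 Luminescent signal was taken as a measure of Gli1-controlled luciferase expression in stably transfected NIH/3T3-derived cells that had been treated for 24 hr with compounds delivered in DMSO.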

[17] = qHTS RealTime-Glo MT Cell Viability Assay in HEK293 cells - 8 hour (AID 1224887); further: nearly all actives have a fitted effect of over 50% in size; further: potency means the concentration at half of the fitted maximal effect
In short: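 qHTS format; HEK293 cells with NanoLuc/prosubstrate reagent, 37 C/5% CO2 for 5 h pre-dosing; compounds 23 nL in DMSO; luminescence at each time point reflects viable cells.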

[18] = molecular target: Androgen receptor (Homo sapiens) (UniProt P10275); experiment: qHTS assay to identify small molecule antagonists of the androgen receptor (AR) signaling pathway using the MDA cell line in the presence of 0.5 nM R1881 (AID 1259243); further: nearly all actives have a fitted effect of over 50% in size; further: potency means the concentration at half of the fitted maximal effect
In short: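 Inhibition of R1881 (0.5 nM final) induced reporter signal was measured in human MDA-kb2 cells; note the MMTV promoter also responds to GR. Exposure lasted 16 hr at 37C.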

[19] = qHTS RealTime-Glo MT Cell Viability Assay in HepG2 cells - 16 hour (AID 1224885); further: nearly all actives have a fitted effect of over 50% in size; further: potency means the concentration at half of the fitted maximal effect
In short: as §3

[20] = qHTS RealTime-Glo MT Cell Viability Assay in HEK293 cells - 24 hour (AID 1224886); further: nearly all actives have a fitted effect of over 50% in size; further: potency means the concentration at half of the fitted maximal effect
In short: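 HEK293 cells were seeded at 600 cells/well together with NanoLuc luciferase and cell-permeant prosubstrate, preincubated 5 h at 37 C/5% CO2, then given compound in DMSO by pintool. Luminescence from viable-cell prosubstrate reduction was read repeatedly over 40 h.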

Sequence of Androgen receptor (Homo sapiens) (P10275 whole entry, looked up): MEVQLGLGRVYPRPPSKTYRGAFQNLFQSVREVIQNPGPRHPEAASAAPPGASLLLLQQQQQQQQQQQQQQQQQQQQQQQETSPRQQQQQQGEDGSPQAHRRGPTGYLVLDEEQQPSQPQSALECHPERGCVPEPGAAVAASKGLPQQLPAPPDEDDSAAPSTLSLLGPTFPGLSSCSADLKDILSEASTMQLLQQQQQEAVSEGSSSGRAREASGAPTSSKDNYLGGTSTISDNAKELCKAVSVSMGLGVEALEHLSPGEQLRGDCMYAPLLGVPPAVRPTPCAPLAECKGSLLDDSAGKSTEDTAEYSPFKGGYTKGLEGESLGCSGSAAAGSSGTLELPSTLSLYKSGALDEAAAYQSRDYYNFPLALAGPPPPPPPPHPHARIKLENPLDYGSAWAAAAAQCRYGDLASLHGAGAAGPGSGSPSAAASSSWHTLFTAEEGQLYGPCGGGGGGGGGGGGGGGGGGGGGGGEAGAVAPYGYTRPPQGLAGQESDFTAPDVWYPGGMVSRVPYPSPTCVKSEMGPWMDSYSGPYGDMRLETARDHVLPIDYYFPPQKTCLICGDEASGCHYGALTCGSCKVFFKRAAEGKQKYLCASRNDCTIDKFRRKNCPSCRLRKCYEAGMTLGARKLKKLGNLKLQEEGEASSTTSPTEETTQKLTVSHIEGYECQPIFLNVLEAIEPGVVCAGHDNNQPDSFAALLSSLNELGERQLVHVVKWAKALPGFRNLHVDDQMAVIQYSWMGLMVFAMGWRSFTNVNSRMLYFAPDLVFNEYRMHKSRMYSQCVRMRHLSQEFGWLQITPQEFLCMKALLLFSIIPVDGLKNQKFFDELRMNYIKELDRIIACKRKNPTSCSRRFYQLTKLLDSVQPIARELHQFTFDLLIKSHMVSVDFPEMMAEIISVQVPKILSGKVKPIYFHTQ
Sequence of Estrogen receptor (Homo sapiens) (P03372 whole entry, looked up): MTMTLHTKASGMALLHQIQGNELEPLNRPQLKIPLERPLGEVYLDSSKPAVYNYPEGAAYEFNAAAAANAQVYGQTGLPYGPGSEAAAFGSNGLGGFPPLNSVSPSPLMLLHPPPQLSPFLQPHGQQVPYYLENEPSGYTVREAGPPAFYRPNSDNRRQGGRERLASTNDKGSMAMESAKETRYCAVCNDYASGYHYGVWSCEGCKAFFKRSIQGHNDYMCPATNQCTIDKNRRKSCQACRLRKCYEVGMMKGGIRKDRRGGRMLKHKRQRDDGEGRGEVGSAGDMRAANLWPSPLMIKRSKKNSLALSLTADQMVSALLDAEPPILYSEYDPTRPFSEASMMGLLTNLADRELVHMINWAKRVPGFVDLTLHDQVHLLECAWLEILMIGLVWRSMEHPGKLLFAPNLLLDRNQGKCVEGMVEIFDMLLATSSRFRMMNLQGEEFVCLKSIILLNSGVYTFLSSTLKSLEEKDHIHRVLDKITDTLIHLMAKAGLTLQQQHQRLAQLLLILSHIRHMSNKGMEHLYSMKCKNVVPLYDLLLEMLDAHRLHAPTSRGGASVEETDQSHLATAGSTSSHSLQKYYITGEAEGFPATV

Structure (SMILES)	Potency [1]	Potency [2]	Potency [3]	Potency [4]	Potency [5]	Potency [6]	Potency [7]	Potency [8]	Potency [9]	Potency [10]	Potency [11]	Potency [12]	Potency [13]	Potency [14]	Potency [15]	Potency [16]	Potency [17]	Potency [18]	Potency [19]	Potency [20]
CCCCCCC[N+](CC)(CC)CCCCc1ccc(Cl)cc1	5.35 µM (active)	inactive	23.9 µM (active)	inactive	inactive	inactive	inactive	26.6 µM (active)	6.68 µM (active)	11.9 µM (active)	inactive	inactive	inactive	inactive	inactive	inactive				
C=CC(=O)OCC(CO)(COC(=O)C=C)COC(=O)C=C	15.5 µM (active)	inactive	9.81 µM (active)	inactive	inactive	inactive	inactive	15.4 µM (active) and 48.6 µM (active)	10.9 µM (active) and 27.3 µM (active)	13.7 µM (active)		inactive		4.34 µM (active) and 10.9 µM (active)	3.87 µM (active) and 8.63 µM (active)		6.19 µM (active) and inactive	5.46 µM (active) and 12.2 µM (active)		
Cc1ccc(-n2nc(C(C)(C)C)cc2NC(=O)Nc2ccc(OCCN3CCOCC3)c3ccccc23)cc1	inactive	inactive	inactive	inactive		inactive	inactive	inactive	inactive	inactive	inactive	inactive	inactive		inactive				inactive	
Oc1cccc(-c2c3nc(c(-c4cccc(O)c4)c4ccc([nH]4)c(-c4cccc(O)c4)c4nc(c(-c5cccc(O)c5)c5ccc2[nH]5)CC4)C=C3)c1	inactive	inactive	inactive	inactive	inactive	inactive	inactive	3.35 µM (active)			inactive			13.3 µM (active)	13.3 µM (active)	inactive	23.9 µM (active)	29.8 µM (active)		23.9 µM (active)
COc1ccc(CN2CCN(C(c3ccc(F)cc3)c3ccc(F)cc3)CC2)c(OC)c1OC	inactive	inactive	10.7 µM (active)	inactive		inactive	inactive	inactive					inactive			inactive	19 µM (active)			9.52 µM (active)
NNc1nc(-c2ccc([N+](=O)[O-])cc2)cs1	inactive	inactive	inactive	inactive	inactive	inactive	inactive	27.3 µM (active)	54.5 µM (active)	48.6 µM (active)		17.2 µM (active)	inactive	inactive	48.6 µM (active)	inactive	inactive	17.2 µM (active)		24.5 µM (active)
CCCCc1oc2ccc(NS(C)(=O)=O)cc2c1C(=O)c1ccc(OCCCN(CCCC)CCCC)cc1	21.3 µM (active)	inactive	19 µM (active)		23.9 µM (active)		23.9 µM (active)				inactive	inactive	inactive	21.1 µM (active)	26.6 µM (active)	inactive	19 µM (active)		19 µM (active)	10.7 µM (active)
Clc1ccccc1C(c1ccccc1)(c1ccccc1)n1ccnc1	43.6 µM (active) and inactive	inactive	19.5 µM (active) and inactive			inactive	49 µM (active) and inactive		43.3 µM (active) and inactive	24.3 µM (active) and inactive		inactive	inactive		13.7 µM (active)	inactive	24.5 µM (active)		24.5 µM (active) and inactive	21.9 µM (active) and 6.01 µM (active)
Cc1ccc(O)c(C(C)(C)C)c1	43.6 µM (active)	inactive	43.6 µM (active) and 34.7 µM (active)		inactive	inactive	48.9 µM (active) and 38.9 µM (active)	inactive					inactive	inactive	inactive	inactive	inactive			inactive
CCN(CC)CCCC(C)Nc1c2ccc(Cl)cc2nc2ccc(OC)cc12 (stereo unspecified)	7.56 µM (active)	21.3 µM (active)	6.74 µM (active)		23.9 µM (active)	inactive	16.9 µM (active)	inactive							inactive	inactive	5.35 µM (active)		9.52 µM (active)	
CCCCCCCCOC(=O)c1ccc(O)cc1	43.5 µM (active) and 43.6 µM (active)	inactive	inactive and 43.6 µM (active)		48.8 µM (active) and 49 µM (active)	inactive	inactive	inactive	inactive			inactive	inactive	inactive	inactive	inactive	43.5 µM (active)			
Cc1cccc(CN2CCN(C(c3ccccc3)c3ccc(Cl)cc3)CC2)c1 (stereo unspecified)	inactive	inactive	inactive		inactive	inactive	inactive	inactive	inactive	inactive	inactive		inactive	inactive	inactive	inactive	inactive		inactive	inactive
CCCC(c1cc(C(C)(C)C)c(O)cc1C)c1cc(C(C)(C)C)c(O)cc1C	49.6 µM (active)	inactive	35.1 µM (active)			inactive		61.9 µM (active)	49.2 µM (active)	27.6 µM (active)		inactive	49.2 µM (active)	22 µM (active)	17.4 µM (active)	inactive	44.2 µM (active)		44.2 µM (active)	22.1 µM (active)
O=C(OCC1CO1)C1CCCCC1C(=O)OCC1CO1 (stereo unspecified)	inactive	inactive	inactive			inactive	inactive						inactive	13.7 µM (active)	13.7 µM (active)	inactive	inactive	inactive	inactive	inactive
O=C1C=CC(=O)N1	17.8 µM (active)	inactive	20 µM (active)		22.5 µM (active)	inactive	50.3 µM (active)	55.9 µM (active)	49.8 µM (active)			inactive		5.59 µM (active)	7.04 µM (active)	inactive	15.9 µM (active)	inactive	25.2 µM (active)	12.6 µM (active)
COc1ccc(C(=O)/C(Br)=C\C(=O)O)cc1	30.9 µM (active)	inactive	13.8 µM (active)		inactive	inactive	inactive	inactive	inactive	inactive	inactive	inactive	inactive			17.2 µM (active)		48.6 µM (active)		38.9 µM (active)
Cc1[nH]cnc1C[C@H]1CCc2c(C)c3ccccc3n2C1=O	47.8 µM (active)	inactive	38 µM (active)		inactive	inactive		inactive				inactive	inactive			inactive				33.8 µM (active)
CN(C)[C@@H]1C(=O)C(C(N)=O)=C(O)[C@@]2(O)C(=O)C3=C(O)c4c(O)cccc4C[C@H]3C[C@@H]12	inactive	inactive	inactive			inactive	inactive	inactive	inactive			inactive	inactive	inactive	inactive	inactive	inactive		inactive	inactive
